Screening results deposited in PubChem by Sanford-Burnham Center for Chemical Genomics.
PHOSPHO1 inh: blocks human PHOSPHO1 phosphatase activity | Q8TCT1 | recombinant PHOSPHO1, absorbance phosphatase assay | inhibition, % at 13.3 µM | 290,000 compounds, 1.1% hits | AID 1565; in the data active means inhibition above about 60%
APOBEC3A inh: blocks human APOBEC3A ssDNA deamination; inhibition, % at 20 µM; AID 493011; recombinant A3A, FAM/TAMRA ssDNA deamination fluorescence; 330,000 compounds, 0.41% hits; P31941;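 active means at least 40% inhibition at 20 µM here, with at most 30% in a related deaminase screen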;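 further: plate controls were A3A with DMSO for no effect and wells lacking A3A enzyme for full effect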
A3G deaminase: inhibitors of human APOBEC3G DNA deaminase. Q9HC16. recombinant A3G, ssDNA deamination FAM/TAMRA fluorescence. inhibition, % at 20 µM. 330,000 compounds, 0.28% hits. AID 493012;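 active means inhibition of at least 40% at 20 µM, with no more than 30% in the related APOBEC3A deaminase screen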;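 further: plate controls were DMSO wells with A3G for no effect and wells lacking A3G enzyme for full effect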
Target sequence (Q9HC16 whole entry, looked up): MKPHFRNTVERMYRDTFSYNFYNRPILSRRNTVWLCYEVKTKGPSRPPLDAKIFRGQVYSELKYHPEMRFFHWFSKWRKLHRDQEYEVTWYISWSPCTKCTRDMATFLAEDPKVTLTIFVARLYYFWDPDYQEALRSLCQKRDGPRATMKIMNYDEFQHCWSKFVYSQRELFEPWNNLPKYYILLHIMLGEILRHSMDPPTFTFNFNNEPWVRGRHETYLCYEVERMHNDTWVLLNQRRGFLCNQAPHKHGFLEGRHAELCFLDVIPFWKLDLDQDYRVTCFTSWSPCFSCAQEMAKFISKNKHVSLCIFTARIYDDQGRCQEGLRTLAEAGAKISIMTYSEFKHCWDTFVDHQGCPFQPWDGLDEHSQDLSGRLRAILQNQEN
eIF4H FP inh: inhibitors of RNA binding by human eIF4H. Q15056. eIF4H fluorescence polarization binding assay. inhibition, % at 35 µM. 290,000 compounds, 0.94% hits;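 further: calls also rest on retests at 20 µM and on dose response follow-up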
PABP1 MLLE inh: inhibitors of microRNA-mediated deadenylation, human PABP1 MLLE binding. P11940. inhibition, % at 20 µM. AID 588489. 360,000 compounds, 0.36% hits. GST-MLLE / FITC-PAM2 fluorescence polarization; in the data active means inhibition above about 35%, passing the limit was not always enough;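 further: plate controls were DMSO wells with GST-MLLE for no effect and wells lacking GST-MLLE protein for full effect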
PABP polyA inh: blocks human PABP binding to poly(A) RNA. 290,000 compounds, 1% hits. P11940. fluorescence polarization. calls only at 35 µM;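 further: calls also rest on retests at 20 µM and on dose response follow-up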
* marks the source's active call; other numbers are inactive results; i = inactive; ? = inconclusive; / = no result shown; + = active, no number. An excerpt weighted towards active compounds, which were near 2.6% of everything screened. Unless noted, how the calls were made is not given here.

SMILES	PHOSPHO1 inh	APOBEC3A inh	A3G deaminase	eIF4H FP inh	PABP1 MLLE inh	PABP polyA inh
Cc1nc2sc(C(=O)O)c(N)c2c2c1COC(C)(C)C2	66*	-2	8	3	12	i
CCOc1ccccc1N1CCN(C(=O)CC(C)(C)C)CC1	73*	4	3	11	6	i
COc1ccc(S(=O)(=O)N(C)C[C@H]2Oc3ccc(NS(=O)(=O)c4ccc(F)cc4)cc3C(=O)N([C@H](C)CO)C[C@@H]2C)cc1	/	-1	-6	/	0	/
Cc1ccc(-n2[nH]c(C)c(/C=C3/C=Nc4ccccc43)c2=O)cc1C	-20	-1	-3	-8	9	i
CN(C)CCCOC(=O)COc1ccc(C(C)(C)C)cc1	-5	1	-4	11	-5	i
COc1ccc(Cl)cc1-c1n[nH]c(=S)n1C	85*	-6	39	-1	-27	i
O=C(NC(=S)Nc1ccccc1N1CCCCC1)c1ccco1	14	-1	-5	2	43*	i
CC(=O)Nc1ccc(C(=O)NC(C)c2ccc(-n3ccnc3)cc2)cc1 (stereo unspecified)	68*	2	16	-8	17	i
CN1CCN(c2nc3nonc3nc2N2CCN(C)CC2)CC1	4	1	0	80*	25	+
C=CCNc1nc(Nc2cc(Cl)ccc2OC)nc(OC)n1	19	4	-8	-3	11	i
CCCCCCCCCn1ccc(=N)cc1	42	-2	-5	0	-9	i
Cc1ccc(NC(=S)NCCN(C2CCCCC2)C2CCCC2)cc1C	11	6	17	+	2	+
CS(=O)(=O)c1nc(S(=O)(=O)c2ccc(Cl)cc2)c(NCc2ccccn2)s1	-10	1	-8	-2	-12	i
O=C(Nc1ccc(Cl)c(Cl)c1)Nc1nnc(-c2ccncc2)s1	-9	/	/	74*	-6	+
O=C(N/N=C\c1ccccn1)C1COc2cc3ccccc3cc2O1 (stereo unspecified)	13	0	0	-1	-16	i
O=C1NC2(CCCCC2)NN1c1ccccc1	-3	2	-3	-3	8	i
Nc1c(C(=O)Nc2ccc3c(c2)OCCO3)nnn1Cc1cccc(F)c1	/	-5	-7	/	5	/
COc1cccc(-c2nc(-c3ccccc3)nc(N3CCN(C)CC3)c2C#N)c1	11	0	-3	+	1	i
O=[S@]1Oc2ccccc2-c2ccccc21	/	-1	-4	/	7	/
CCC(C)(C)n1nnnc1C(c1cc2cc3c(cc2[nH]c1=O)OCO3)N1CCCCC1 (stereo unspecified)	42	0	-3	-6	-7	i
Cc1ccc2nc(C(C)(C)C)c(Cc3ccccc3C(F)(F)F)n2c1	/	/	/	/	-10	/
O=C(N/N=C/c1cc(Br)c(Br)o1)c1cccnc1	4	10	2	?	59*	i
Cc1c(NC(=S)NC(=O)C(C)(C)C)cccc1[N+](=O)[O-]	8	-3	-8	+	34	+
O=C(CC(SCc1ccco1)c1ccc(O)cc1)c1cccs1 (stereo unspecified)	23	4	2	-4	28	i
CC(=O)c1c(N2CCOCC2)nc2ccc(Br)cc2c1-c1ccccc1	-11	2	2	5	-6	i
SMILES	PHOSPHO1 inh	APOBEC3A inh	A3G deaminase	eIF4H FP inh	PABP1 MLLE inh	PABP polyA inh
COc1ccc(CCn2c(C)cc(C(=O)CSc3nnnn3-c3ccccc3)c2C)cc1	71*	2	-2	4	-20	i
N#Cc1c(N)n(-c2ccc(C(=O)O)cc2)c2nc3ccccc3nc12	-1	3	2	80*	-43	i
Cc1cc(C(=O)CSc2nnnn2C)c(C)n1CCc1ccc(Cl)cc1	82*	-4	-6	16	-9	i
CCC(C)c1ccc(NC(=O)COc2c(F)c(F)c(C(F)(F)F)c(F)c2F)cc1 (stereo unspecified)	-16	3	5	+	-7	+
COc1ccc(C(=O)NCCSCc2ccc(C)cc2)cc1	50	4	0	5	-1	i
COc1cccc(CNC(=O)Cn2cccc2C(=O)c2ccccc2C)c1	64*	-3	-4	/	-20	/
CCN1CCN(c2ccc(S(=O)(=O)N3CCCCC3)cc2NC(=O)CC(C)c2ccccc2)CC1 (stereo unspecified)	/	12	-11	/	-22	/
Nc1nc2c(s1)COc1ccccc1-2	41	-2	-3	-6	3	i
Cc1cc(NC(=O)CSc2nnc(-c3ccc(O)cc3)o2)no1	24	-9	-6	-9	2	i
CCOC(=O)c1nc(Nc2ccc(C)cc2)c2ccccc2n1	11	-4	8	13	60*	i
COc1ccc(C2C(C(=O)c3ccco3)=C(O)C(=O)N2c2nnc(C)s2)cc1 (stereo unspecified)	-13	-3	-2	?	36	?
CC(C)Oc1ccc(C(=O)OCC(=O)N2CCCc3ccccc32)cc1	/	6	2	/	-3	/
Cc1nn(Cc2ccc(Cl)c(Cl)c2)c(C)c1NC(=O)c1cn(-c2ccccc2)nc1-c1ccccc1	-4	1	0	-4	2	i
Cc1[nH]c2ccccc2c1/C=N/Nc1cccc(C(=O)O)c1	61*	10	2	7	-18	i
COc1ccc(OCC(O)Cn2c(N)nc3c2c(=O)[nH]c(=O)n3C)cc1 (stereo unspecified)	61*	0	-6	6	-7	i
Cc1ccc(C)c(N2CCN(C(=O)Cc3c(C(=O)O)[nH]c4ccc(Cl)cc34)CC2)c1	16	-3	-5	?	5	+
O=C(CCN1CCCO1)NC1CCCc2c1cnn2-c1ccccc1F (stereo unspecified)	12	-4	-5	-12	13	i
O=C(NC(=S)Nc1ccccc1F)c1ccc(Br)o1	42	0	-4	-5	20	i
CCOc1cc(N2CCOCC2)c(OCC)cc1NC(=O)CN1CCCC(C)C1 (stereo unspecified)	-7	-3	-8	?	-10	+
C(=C\c1ccco1)/C1=NN(c2ccccc2)C(c2ccco2)C1 (stereo unspecified)	-15	13	6	71*	-73	i
Cc1cccc(CCNC(=O)CCS(=O)(=O)c2cc3c(cc2Cl)NC(=O)CO3)c1	15	-1	-5	-5	13	i
N#CC1=C(S)N=C(N)C(c2nc(-c3ccccc3)cs2)C12CCCC2 (stereo unspecified)	43	-4	-6	-3	-15	i
